# Assay results: PubChem BioAssay (NCI)
# Compounds without any hit were thinned out: in the full panel of roughly 83,000, 20% have a hit.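 In brief: 96-well plates, 48 h treatment, single concentration, percent growth endpoint.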 A number with no mark means an inactive call. Active and inactive are the calls of the source. The calls were made as follows: active = growth percent below 10; inactive = the rest.
# System: HL-60(TB) leukemia
# Assay: NCI-60 one-dose screen, 48 h (100 = growth as untreated, 0 = no growth, -100 = all killed)
# Settings: 10 µM unless noted
row,SMILES,growth
1,COc1cc(-c2nn(-c3cccc(NC(=O)CCNc4ccc(N5CCOCC5)cc4)c3)cc2-c2ccncc2)ccc1Cl,8.36% (active)
2,CN(C)CCCn1c2c(c3ccc(-c4ccn[nH]4)cc3c1=O)C(=O)c1ccccc1-2,-7.99% (active)
3,O=C(O)c1cccc([N+](=O)[O-])c1O,78.2%
4,COc1cc2c3c(c4c5ccccc5[nH]c4c2c(OC)c1OC)C(=O)N(CCN1CCCCC1)C3=O,63%
